RECQ1 inh: inhibitors of human RECQ1 DNA helicase. actives 0.54% (n = 240,000). Potency, µM (highest dose often 57.3 µM), hits mostly inhibitors. RECQ1 DNA unwinding, red fluorescence kinetic read. P46063. AID 2549; further: nearly all actives have a fitted effect of over 30% in size
Target sequence (P46063 whole entry, looked up): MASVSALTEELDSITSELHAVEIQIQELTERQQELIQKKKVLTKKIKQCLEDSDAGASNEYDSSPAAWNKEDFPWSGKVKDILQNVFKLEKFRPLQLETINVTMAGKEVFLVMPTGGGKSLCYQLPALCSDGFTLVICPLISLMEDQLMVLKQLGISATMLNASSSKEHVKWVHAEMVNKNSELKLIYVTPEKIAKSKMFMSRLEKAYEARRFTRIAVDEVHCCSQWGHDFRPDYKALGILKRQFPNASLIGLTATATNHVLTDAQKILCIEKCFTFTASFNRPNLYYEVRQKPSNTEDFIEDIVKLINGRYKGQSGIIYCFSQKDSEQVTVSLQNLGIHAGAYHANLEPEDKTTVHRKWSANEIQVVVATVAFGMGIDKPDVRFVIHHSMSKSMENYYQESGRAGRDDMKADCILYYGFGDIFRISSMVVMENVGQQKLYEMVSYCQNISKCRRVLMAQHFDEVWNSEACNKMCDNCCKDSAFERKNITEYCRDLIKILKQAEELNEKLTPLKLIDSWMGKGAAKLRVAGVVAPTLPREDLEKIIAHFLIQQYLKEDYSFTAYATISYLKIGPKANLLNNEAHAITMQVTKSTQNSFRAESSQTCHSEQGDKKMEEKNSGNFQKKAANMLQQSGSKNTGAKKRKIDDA
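RECQ1T1 50 nM; forked duplex (20 bp + 30-nt ss tails) 200 nM, ATP 2 mM final; pH 8.0, 2 mM MgCl2, 2.5 ug/ml poly(dI-dC); 15 min compound preincubation; discontinuous kinetic read over 2 h at RT.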
BLM inh: inhibitors of human Bloom syndrome helicase BLM; AID 2528; Potency, µM (top dose mostly 56.1 µM), usual class: inhibitors; P54132; recombinant BLM DNA unwinding, fluorescence dequenching; actives 0.2% (n = 350,000); further: nearly all actives have a fitted effect of over 35% in size
L3MBTL1 inh: blocks human L3MBTL1; AlphaScreen L3MBTL1–H3K9me1 peptide binding; actives 0.66% (n = 230,000); Potency, µM (top dose mostly 57.1 µM), usual class: inhibitors; Q9Y468; AID 485360; further: nearly all actives have a fitted effect of over 60% in size
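AlphaScreen assay: L3MBTL1 (50 nM final) was preincubated 30 min at room temperature with biotinylated H3(1-15)K9me1 peptide (75 nM final), then 30 min with library compounds; streptavidin donor and nickel chelate acceptor beads (10 ug/mL final) added, 30 min dark.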
APE1 inh: blocks human APE1 abasic DNA cleavage; P27695; actives 0.35% (n = 350,000); recombinant APE1, TAMRA/BHQ-2 abasic DNA cleavage fluorescence; Potency, µM (series often up to 65.8 µM), usual class: inhibitors; further: nearly all actives have a fitted effect of over 55% in size
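APE1 at 0.75 nM final was preincubated with compound 15 min at room temperature, then 50 nM double-stranded THF abasic-site substrate (5'-TAMRA/3'-BHQ-2) was added. Fluorescence (ex 525/em 598 nm) was read kinetically; third-minus-first read gave activity.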
WRN helicase inh: WRN helicase (human) inhibition. Q14191. WRN helicase unwinding, fluorescent forked duplex, kinetic. Potency, µM (highest dose often 114 µM), actives largely listed as inhibitors. actives 0.46% (n = 360,000). AID 651768; further: nearly all actives have a fitted effect of over 55% in size
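Primary qHTS, 1536-well format. 20 nM WRN + compound, 15 min RT; start with 100 nM forked fluorophore/quencher duplex, 2 mM ATP (final); kinetic read ex 525/em 598 nm.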
FEN1 inhibitor: blocks human flap endonuclease 1 | P39748 | Recombinant FEN1 flap cleavage, fluorescence, 15 min | Potency, µM (top dose mostly 114 µM), usual class: inhibitors | actives 0.35% (n = 390,000) | AID 588795; further: nearly all actives have a fitted effect of over 65% in size
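Enzyme 10 nM, 15 min RT preincubation with compound; start with substrate 50 nM final; reads at 0 and 15 min; qHTS titration, four-parameter Hill fit.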
Hits are given with their value; i = inactive; ? = inconclusive; nt = not tested or not shown; [ ] = another dose, or the depositor's remark. Compounds with a hit are over-represented: about 1% of the library has one in this group of screens. The call rests on the fitted dose curve; in most records, active means well fitted curve in the direction sought with a large enough effect; inconclusive means small, poorly fitted or top-dose-only effect, or another doubt; inactive means no such curve, though single readings can be large; an effect the other way counts as inactive or inconclusive.

SMILES	RECQ1 inh	BLM inh	L3MBTL1 inh	APE1 inh	WRN helicase inh	FEN1 inhibitor
CN(C)CCCCCCNc1cc(N2CCN(C)CC2)ncn1	nt	nt	nt	nt	nt	i
COc1ccc(-n2nc(C(=O)NCC(=O)NCC3CCCO3)c3ccccc3c2=O)c(OC)c1 (stereo not given)	i	i	i	i	i	i
COc1ccc(-c2nn(-c3ccccc3)cc2/C=C2/SC(=S)N(CCC(=O)O)C2=O)cc1	nt	i	nt	17µM	50µM	79µM
Cc1sc2ccccc2[n+]1CCCCBr	nt	nt	nt	nt	nt	i
CCOC(=O)C1=C(Cc2ccc(Cl)cc2)C(=O)c2ccccc2C1=O	i	i	nt	i	35µM	?
Cc1csc(NC(=O)C2=NN(c3ccccc3)C(=O)CC2)n1	i	i	i[11.4 µM]	i	i	i
O/C(=C\c1nc2ccccc2nc1/C=C(\O)c1ccccc1)c1ccccc1	i	i	nt	i	45µM	i
COc1ccc2ccc3c(c2c1)N=C[C@]1(O3)N(C)c2ccccc2C1(C)C	i	i	i	i	11µM	?
CCCCSCc1[nH]c(=O)[nH]c1C(=O)CCCCC(=O)OCC	i	i	i	i	i	i
Oc1ccc(/C=N/Nc2ccnc3cc(Cl)ccc23)c(O)c1O	nt	i	nt	i	?	44.7µM
c1ccc(-c2cn(C[C@H]3CC[C@@H]([C@@H]4CC[C@H](Cn5cc(-c6ccccn6)nn5)O4)O3)nn2)nc1	nt	i	2.51µM	i	i	i
Brc1cccc(-c2nnc(CN3CCN(c4ccccn4)CC3)o2)c1	nt	i	nt	nt	nt	i
CCCCC(=O)Nc1sc2c(c1-c1nc3ccccc3s1)CCN(C(C)=O)C2	i	i	i	i	nt	nt
C[C@H](N)C(=O)N[C@@H](CO)C(=O)N[C@H](C(=O)N[C@H](C(=O)N[C@H](C(=O)N[C@@H](CC(N)=O)C(=O)N[C@@H](Cc1ccc(O)cc1)C(=O)N[C@H](C(=O)O)[C@@H](C)O)[C@@H](C)O)[C@@H](C)O)[C@@H](C)O	i	i	nt	i	nt	nt
O=C(N/N=C/c1cc(Br)cc(Br)c1O)c1ccncc1	i	i	25µM	i	i	i
Cc1oc2c(O)c(O)ccc2c(=O)c1-c1ccccc1	10µM	i	nt	i	i	i
CCCCn1c(NC(=S)Nc2ccccc2)nc2ccccc21	i	i	18µM	i	i	i
COc1ccc(NC(=O)Cn2c(=O)n(CCCCCC(=O)NCc3ccc4c(c3)OCO4)c(=O)c3sccc32)cc1Cl	nt	i	nt	nt	nt	89µM
O=C(CS(=O)Cc1ccco1)NCC=CCOc1cc(CN2CCCCC2)ccn1 (stereo not given)	nt	i	nt	nt	nt	nt
COCCNC(=O)C1CCCN(C(=O)c2nc3ccccc3s2)CC1 (stereo not given)	nt	nt	nt	nt	i	nt
COc1ccc(Nc2nc(-c3c(C)nc4ncccn34)cs2)cc1	i	i	?	i	i	?
COc1cc2c(NC3CCN(C)CC3)nc(N3CCCN(C)CC3)nc2cc1OCCCN(C)C	nt	nt	nt	nt	nt	22µM
O=C(C[C@@H]1C/C=C\C[C@H](NC(=O)OCC2c3ccccc3-c3ccccc32)C(=O)OC[C@@H]2CCCN2C1=O)NCCO	nt	nt	i	9.5µM	i	i
COc1cc2c(Nc3ccc(Br)cc3F)ncnc2cc1OCC1CCN(C)CC1	nt	i	nt	nt	nt	nt
CC1=NOC2(C1)N(C)c1ccccc1C2(C)C (stereo not given)	i	i	i	i	i	i
SMILES	RECQ1 inh	BLM inh	L3MBTL1 inh	APE1 inh	WRN helicase inh	FEN1 inhibitor
Cc1cccc(NC(=O)CNCC(=O)Nc2cccc(C)c2C)c1C	nt	i	nt	i	i	i
Cc1cc(N)c2ccccc2[n+]1CCCCCCCCCCCCCC[n+]1c(C)cc(N)c2ccccc21	32µM	nt	nt	i	nt	nt
Cc1cc(N(C)C)c(C)cc1/C=C/c1ccnc2ccccc12	nt	nt	nt	nt	nt	i
COC(=O)c1ccc(CNC(=O)CC[C@H]2O[C@@H](n3cc(C)c(=O)[nH]c3=O)C[C@@H]2O)cc1	nt	nt	nt	nt	i	nt
Cc1cccc(NC(=O)CNC(=O)c2cccc(-n3cccc3)c2)c1C	nt	nt	3.5µM	1.9µM	?	?
CCOc1ccc(C(=O)c2ccc(OC)c(O)c2O)cc1	i	i	nt	i	nt	nt
O=C(N/N=C/c1cc(Cl)cc([N+](=O)[O-])c1O)NC12CC3CC(CC(C3)C1)C2	i	?	i	i	45µM	i
CCn1c2ccccc2c2cc(NC(=O)COC(=O)c3ccc(NC(=O)CC#N)cc3)ccc21	nt	nt	31.6µM	i	?	?
CCN(C(=O)COC(=O)c1ccc([N+](=O)[O-])o1)c1cccc2ccccc12	nt	nt	i	i	i	28µM
O=c1c2c([N+](=O)[O-])cc([N+](=O)[O-])cc2sn1Cc1ccccc1	nt	i	nt	i	20µM	?
O=C(Nc1ccccc1C(=O)O)c1ccc(NC(=O)c2ccc(Br)o2)cc1	i	i	nt	i	i	i
CN(O)/C=c1/ccc2c(n1)C(=O)C=CC=2	i	i	20µM	i	i	i
c1ccc2c3c(cc(N4CCOCC4)c2c1)OC1(N2CCOCC2)CCCCC1O3 (stereo not given)	i	i	28µM	i	i	i
COc1cccc(-n2nnnc2S(C)(=O)=O)c1	i	i	nt	i	50µM	i
CCc1ccc2nc(N(CCCN(C)C)C(=O)c3ccc(S(=O)(=O)N(C)C4CCCCC4)cc3)sc2c1	nt	i	nt	i	i	79µM
O=C(/C=C/c1cccc(Cl)c1)OCC(=O)c1ccc[nH]1	nt	nt	nt	nt	i	nt
COc1ccc(C(=O)Nc2nc3n(n2)C(c2ccc(Cl)cc2)C=C(c2ccccc2)N3)cc1OC (stereo not given)	nt	i	nt	nt	nt	i
CC(=O)NC1=CC(=O)c2nonc2C1=O	nt	nt	nt	nt	nt	i
COCCNC(=O)Cn1c(=O)n(CCCCCC(=O)NCc2ccc3c(c2)OCO3)c(=O)c2sccc21	i	i	i	i	nt	i
CNC1=C(Cl)C(=O)c2ccncc2C1=O	i	17.8µM	nt	?	nt	nt
COCCCNc1nc(SCc2ccccc2)nc2sc3c(c12)CCC3	i	i	i	i	i	i
Cn1nc(-c2ccc(Cl)cc2)c2cc(C(=O)NCCCN3CCCC3)sc21	i	i	nt	i	i	32µM
CCCN1CCN(CCCNC(=O)c2cnn(-c3ccc(F)cc3)c2-n2cccc2)CC1	nt	i	nt	nt	nt	i
Cc1cc(/C=N/NC(=O)C(O)(c2ccccc2)c2ccccc2)c(C)n1-c1cccc(C(=O)O)c1	i	10µM	?	i	?	?
CCOC(=O)C(=N/O)/C(C)=N/NC(=O)C(=O)Nc1cc(Cl)ccc1Cl	i	i	25µM	i	i	i
O=C(Cc1ccc(Cl)cc1)Nc1cccc(C(=O)Nc2ccccc2C(=O)O)c1	nt	i	nt	i	89µM	i
O=C(N/N=C/c1ccccc1O)NC12CC3CC(CC(C3)C1)C2	nt	i	nt	i	i	i
O=C(CCN1CCCC1Cc1ccccc1)c1ccc2c(c1)OCCO2 (stereo not given)	i	i	nt	i	56µM	i

Bioassay records from PubChem BioAssay.
